Where a chain is given by its changes, count along the chain named.

Here are results for 31 sequences from paper PMC3315485, “Probing the Informational and Regulatory Plasticity of a Transcription Factor DNA–Binding Domain”.

For one assay, the target named is T1, MarA RQR (Escherichia coli, UniProt P0ACH5 1-127, W40R).
T1 sequence: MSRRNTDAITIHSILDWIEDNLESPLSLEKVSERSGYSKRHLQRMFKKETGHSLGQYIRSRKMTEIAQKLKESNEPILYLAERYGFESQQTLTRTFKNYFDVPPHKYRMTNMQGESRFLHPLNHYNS
In words: MITOMI; MITOMI, 295 K (22 C); buffer, salt and pH not stated in the material; high values mean tight binding. The following applies: protein: ivt; label: fluorescent; dsDNA, one strand shown. Put shortly: (§1)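 Association constants were determined by MITOMI and are expressed for each site relative to the site with the highest affinity for the same protein variant. The MarA protein variants were made with the RTS E. coli HY kit by in vitro transcription and translation and labelled through addition of tRNA-lys-bodipy-fl. Testing covered 64 synthesized mar binding site variants, with fluorescence read on Genepix at 295K.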
With ATGACGCGTTTTGCTAAAT, the binding signal was 0.33 Ka relative to the best site of the variant.

Another assay has as its target T2, MarA RTR (Escherichia coli, UniProt P0ACH5 1-127, W40R;Q43T).
T2 sequence: T1 sequence with Q43T
Described as above. The following applies: protein: ivt; label: fluorescent; dsDNA, one strand shown. The method in brief: as §1
As for ATGGTGCGTTTTGCTAAAT, the binding signal was 0.183 Ka relative to the best site of the variant.
In the case of ATGTGGCGTTTTGCTAAAT, the binding signal was 0.165 Ka relative to the best site of the variant.
The same measure, in the same setting: to ATGACCCGTTTTGCTAAAT belongs 0.63 Ka relative to the best site of the variant; to ATGTACCGTTTTGCTAAAT, 0.989 Ka relative to the best site of the variant.
On the same count and under the same terms, the same measure for ATGCTTCGTTTTGCTAAAT: 0.723 Ka relative to the best site of the variant; for ATGGTCCGTTTTGCTAAAT: 0.146 Ka relative to the best site of the variant; for ATGTTGCGTTTTGCTAAAT: 0.518 Ka relative to the best site of the variant.
Same read-out and setting: to ATGCCGCGTTTTGCTAAAT belongs 0.245 Ka relative to the best site of the variant; to ATGTAACGTTTTGCTAAAT, 0.514 Ka relative to the best site of the variant; to ATGATACGTTTTGCTAAAT, 0.208 Ka relative to the best site of the variant.
In the case of ATGAAACGTTTTGCTAAAT, the binding signal is 0.323 Ka relative to the best site of the variant.
As for ATGTGTCGTTTTGCTAAAT, the binding signal was 0.231 Ka relative to the best site of the variant.
Still for that read-out and setting: the same measure for ATGTGACGTTTTGCTAAAT: 0.173 Ka relative to the best site of the variant; for ATGGCGCGTTTTGCTAAAT: 0.685 Ka relative to the best site of the variant; for ATGACTCGTTTTGCTAAAT: 0.469 Ka relative to the best site of the variant.
Consider ATGATTCGTTTTGCTAAAT, for which the binding signal is 0.208 Ka relative to the best site of the variant.
With ATGTCGCGTTTTGCTAAAT, the binding signal was 0.353 Ka relative to the best site of the variant.
Same read-out and setting: to ATGTGCCGTTTTGCTAAAT belongs 0.201 Ka relative to the best site of the variant.
Still for that read-out and setting: the same measure for ATGAAGCGTTTTGCTAAAT: 0.204 Ka relative to the best site of the variant; for ATGATCCGTTTTGCTAAAT: 0.175 Ka relative to the best site of the variant; for ATGTCTCGTTTTGCTAAAT: 0.642 Ka relative to the best site of the variant.
Still for that read-out and setting: the same measure for ATGCCACGTTTTGCTAAAT: 0.223 Ka relative to the best site of the variant.
Turning to ATGATGCGTTTTGCTAAAT, the binding signal is 0.243 Ka relative to the best site of the variant.
The same measure, in the same setting: the same measure for ATGGCACGTTTTGCTAAAT: 0.432 Ka relative to the best site of the variant; for ATGAGGCGTTTTGCTAAAT: 0.212 Ka relative to the best site of the variant; for ATGGGTCGTTTTGCTAAAT: 0.203 Ka relative to the best site of the variant.
Still for that read-out and setting: to ATGGGGCGTTTTGCTAAAT belongs 0.167 Ka relative to the best site of the variant; to ATGAGACGTTTTGCTAAAT, 0.229 Ka relative to the best site of the variant.
In the case of ATGTAGCGTTTTGCTAAAT, the binding signal was 0.685 Ka relative to the best site of the variant.
The same measure, in the same setting: to ATGCCTCGTTTTGCTAAAT belongs 0.235 Ka relative to the best site of the variant.
Same read-out and setting: to ATGACGCGTTTTGCTAAAT belongs 0.382 Ka relative to the best site of the variant.

For the next assay, the target named is T3, MarA SAR (Escherichia coli, UniProt P0ACH5 1-127, W40S;Q43A).
T3 sequence: T1 sequence with R40S, Q43A
The description is as above. The note with it: protein: ivt; label: fluorescent; dsDNA, one strand shown. The method in brief: as §1
For the sequence ATGGTGCGTTTTGCTAAAT, the binding signal was 0.784 Ka relative to the best site of the variant.
ATGTGGCGTTTTGCTAAAT: the binding signal is 0.152 Ka relative to the best site of the variant.
Take ATGACCCGTTTTGCTAAAT: the binding signal is 0.573 Ka relative to the best site of the variant.
As for ATGTACCGTTTTGCTAAAT, the binding signal was 0.25 Ka relative to the best site of the variant.
Same read-out and setting: the same measure for ATGCTTCGTTTTGCTAAAT: 0.508 Ka relative to the best site of the variant.
Still for that read-out and setting: to ATGGTCCGTTTTGCTAAAT belongs 0.98 Ka relative to the best site of the variant; to ATGTTGCGTTTTGCTAAAT, 0.191 Ka relative to the best site of the variant; to ATGCCGCGTTTTGCTAAAT, 0.468 Ka relative to the best site of the variant.
The same measure, in the same setting: the same measure for ATGTAACGTTTTGCTAAAT: 0.232 Ka relative to the best site of the variant; for ATGATACGTTTTGCTAAAT: 0.962 Ka relative to the best site of the variant.
Consider ATGAAACGTTTTGCTAAAT, for which the binding signal is 0.852 Ka relative to the best site of the variant.
The same measure, in the same setting: to ATGTGTCGTTTTGCTAAAT belongs 0.282 Ka relative to the best site of the variant; to ATGTGACGTTTTGCTAAAT, 0.165 Ka relative to the best site of the variant.
Regarding ATGGCGCGTTTTGCTAAAT, the binding signal was 0.973 Ka relative to the best site of the variant.
As for ATGACTCGTTTTGCTAAAT, the binding signal was 0.657 Ka relative to the best site of the variant.
The same measure, in the same setting: to ATGATTCGTTTTGCTAAAT belongs 0.807 Ka relative to the best site of the variant; to ATGTCGCGTTTTGCTAAAT, 0.219 Ka relative to the best site of the variant; to ATGTGCCGTTTTGCTAAAT, 0.236 Ka relative to the best site of the variant.
The same measure, in the same setting: the same measure for ATGAAGCGTTTTGCTAAAT: 0.677 Ka relative to the best site of the variant.
Same read-out and setting: the same measure for ATGATCCGTTTTGCTAAAT: 0.872 Ka relative to the best site of the variant.
Regarding ATGTCTCGTTTTGCTAAAT, the binding signal was 0.259 Ka relative to the best site of the variant.
The same measure, in the same setting: the same measure for ATGCCACGTTTTGCTAAAT: 0.379 Ka relative to the best site of the variant; for ATGATGCGTTTTGCTAAAT: 0.854 Ka relative to the best site of the variant; for ATGGCACGTTTTGCTAAAT: 0.741 Ka relative to the best site of the variant.
The same measure, in the same setting: to ATGAGGCGTTTTGCTAAAT belongs 0.726 Ka relative to the best site of the variant.
Still for that read-out and setting: to ATGGGTCGTTTTGCTAAAT belongs 0.534 Ka relative to the best site of the variant; to ATGGGGCGTTTTGCTAAAT, 0.429 Ka relative to the best site of the variant.
For ATGAGACGTTTTGCTAAAT, the binding signal is 0.913 Ka relative to the best site of the variant.
On the same count and under the same terms, the same measure for ATGTAGCGTTTTGCTAAAT: 0.152 Ka relative to the best site of the variant; for ATGCCTCGTTTTGCTAAAT: 0.486 Ka relative to the best site of the variant.
Same read-out and setting: to ATGACGCGTTTTGCTAAAT belongs 0.905 Ka relative to the best site of the variant.
